In PubChem BioAssay:
Active and inactive are the calls of the source.

Legend:
[1] = compounds binding Alexa647 anti-His antibody – biochemical, small-molecule microarray, 635 nm fluorescence, artefact control for SMM control protein annotation, primary screen (AID 1128); conditions: higher = more signal;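 also: score merges feature fluorescence with signal-to-noise for each printed compound spot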
[2] = test system: Human papillomavirus type 1a E7 protein (residues 1-88); test: HPV1a E7 small-molecule binders, primary screen, biochemical, small-molecule microarray, residues 1-88, 635 nm (AID 1129); conditions: small-molecule microarray binding, fluorescence 635 nm; higher = more signal
[3] = target: Focal adhesion kinase 1 (Homo sapiens) (UniProt Q05397); test: PTK2 protein binding on printed compound slides – biochemical, small-molecule microarray, 635/667 nm fluorescence, BSA, DTT, primary screen (AID 1130); conditions: 635 nm fluorescence, higher = more signal;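 also: composite of spot emission at 667 nm and signal to noise over triplicate slides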
Chain of Focal adhesion kinase 1 (Homo sapiens) (Q05397 whole entry, looked up): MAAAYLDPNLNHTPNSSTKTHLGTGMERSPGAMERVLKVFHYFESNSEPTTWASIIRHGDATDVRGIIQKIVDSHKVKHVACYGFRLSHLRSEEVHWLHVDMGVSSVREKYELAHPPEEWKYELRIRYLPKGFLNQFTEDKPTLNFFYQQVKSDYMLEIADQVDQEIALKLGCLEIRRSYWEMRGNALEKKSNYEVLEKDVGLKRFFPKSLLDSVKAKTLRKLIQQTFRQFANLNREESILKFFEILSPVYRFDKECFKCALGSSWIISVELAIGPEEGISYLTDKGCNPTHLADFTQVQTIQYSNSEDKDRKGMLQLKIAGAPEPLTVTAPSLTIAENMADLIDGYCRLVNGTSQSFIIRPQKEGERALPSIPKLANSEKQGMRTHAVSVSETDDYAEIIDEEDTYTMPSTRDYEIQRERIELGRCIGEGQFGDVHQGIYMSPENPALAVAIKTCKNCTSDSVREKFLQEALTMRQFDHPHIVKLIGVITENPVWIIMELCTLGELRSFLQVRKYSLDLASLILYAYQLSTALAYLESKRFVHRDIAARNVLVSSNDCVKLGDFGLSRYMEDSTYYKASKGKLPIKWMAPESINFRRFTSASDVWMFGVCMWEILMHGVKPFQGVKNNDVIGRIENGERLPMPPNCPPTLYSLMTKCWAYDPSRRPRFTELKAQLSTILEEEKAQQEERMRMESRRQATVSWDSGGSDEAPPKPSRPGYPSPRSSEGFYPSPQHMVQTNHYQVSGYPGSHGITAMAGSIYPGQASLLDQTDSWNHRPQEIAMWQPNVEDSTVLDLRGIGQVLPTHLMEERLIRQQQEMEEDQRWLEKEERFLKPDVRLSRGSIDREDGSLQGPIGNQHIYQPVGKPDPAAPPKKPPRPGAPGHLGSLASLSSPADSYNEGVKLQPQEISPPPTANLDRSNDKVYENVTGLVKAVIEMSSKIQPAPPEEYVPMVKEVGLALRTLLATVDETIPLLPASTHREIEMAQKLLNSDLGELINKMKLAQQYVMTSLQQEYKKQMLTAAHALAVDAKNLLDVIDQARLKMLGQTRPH

[4] = test system: Fibrinogen (Alexa647-labelled); test: Alexa647-fibrinogen binding to printed small molecules – biochemical, small-molecule microarray, 635/667 nm fluorescence, artefact control for SMM control-protein annotation, profiling panel (AID 1131); conditions: fibrinogen-A647 binding fluorescence, higher = more signal;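 also: z-score merges 667 nm fluorescence with per-spot signal-to-noise over triplicate slides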
[5] = target: Follistatin (Homo sapiens) (UniProt P19883); test: FST protein binding to printed compounds – biochemical, small-molecule microarray, 635/667 nm fluorescence, primary screen (AID 1132); conditions: 635 nm fluorescence, higher = more signal
Chain of Follistatin (Homo sapiens) (P19883 whole entry, looked up): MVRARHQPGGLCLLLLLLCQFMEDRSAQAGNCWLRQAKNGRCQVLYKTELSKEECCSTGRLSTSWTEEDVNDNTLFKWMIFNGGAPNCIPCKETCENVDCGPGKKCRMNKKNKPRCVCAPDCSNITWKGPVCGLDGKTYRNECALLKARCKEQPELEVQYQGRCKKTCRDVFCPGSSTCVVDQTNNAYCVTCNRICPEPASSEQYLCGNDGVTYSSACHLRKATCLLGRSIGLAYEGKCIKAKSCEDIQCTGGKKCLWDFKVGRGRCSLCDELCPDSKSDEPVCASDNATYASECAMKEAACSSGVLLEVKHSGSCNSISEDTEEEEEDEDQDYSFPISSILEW

[6] = target: Fibroblast growth factor 2 (Homo sapiens) (UniProt P09038); test: basic fibroblast growth factor binding to printed compounds – biochemical, small-molecule microarray, 635/667 nm fluorescence, primary screen (AID 1133); conditions: FGF2, fluorescence 635/667, higher = more signal
Chain of Fibroblast growth factor 2 (Homo sapiens) (P09038 whole entry, looked up): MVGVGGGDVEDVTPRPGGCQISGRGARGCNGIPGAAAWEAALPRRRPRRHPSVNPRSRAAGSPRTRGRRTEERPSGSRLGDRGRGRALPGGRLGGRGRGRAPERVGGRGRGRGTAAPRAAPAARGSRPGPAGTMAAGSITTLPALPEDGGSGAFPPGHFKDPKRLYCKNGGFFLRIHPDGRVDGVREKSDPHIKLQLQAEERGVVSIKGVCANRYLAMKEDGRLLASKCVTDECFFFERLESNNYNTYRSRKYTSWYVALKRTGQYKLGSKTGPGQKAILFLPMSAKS

[7] = JC-1 mitochondrial potential readout, lung cancer cells – cell-based, A549, JC-1 fluorescence, basal, 24 h, 100 nL, profiling panel (AID 1138); conditions: higher = more signal;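 also: A549 lung adenocarcinoma cells under basal conditions with no added stimulus; test concentration not given here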
[8] = test system: Lefty1; test: Lefty1 protein binding to printed compounds – biochemical, small-molecule microarray, 635/667 nm fluorescence, primary screen (AID 1139); conditions: fluorescence 635/667, higher = more signal
[9] = test system: wheat germ agglutinin (Triticum aestivum), Alexa647-labelled; test: Alexa647-WGA lectin binding to printed small molecules – biochemical, small-molecule microarray, 635/667 nm fluorescence, artefact control for SMM control-protein annotation, profiling panel (AID 1140); conditions: WGA-A647 binding, 635 nm fluorescence, higher = more signal;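 also: score merges 667 nm feature emission with signal to noise over triplicate slides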
[10] = target: Luciferin 4-monooxygenase (Photinus pyralis) (UniProt P08659); test: inhibition of purified Photinus pyralis luciferase – biochemical, luminescence, purified enzyme, 2006 set, primary screen (AID 1141); conditions: purified firefly luciferase, SteadyGlo luminescence, 30 min; higher = more signal, called active from +8 up or from −8 down;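 also: cell-free assay with purified firefly luciferase at 100 ng per well in PBS; test concentration not given here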
Chain of Luciferin 4-monooxygenase (Photinus pyralis) (P08659 whole entry, looked up): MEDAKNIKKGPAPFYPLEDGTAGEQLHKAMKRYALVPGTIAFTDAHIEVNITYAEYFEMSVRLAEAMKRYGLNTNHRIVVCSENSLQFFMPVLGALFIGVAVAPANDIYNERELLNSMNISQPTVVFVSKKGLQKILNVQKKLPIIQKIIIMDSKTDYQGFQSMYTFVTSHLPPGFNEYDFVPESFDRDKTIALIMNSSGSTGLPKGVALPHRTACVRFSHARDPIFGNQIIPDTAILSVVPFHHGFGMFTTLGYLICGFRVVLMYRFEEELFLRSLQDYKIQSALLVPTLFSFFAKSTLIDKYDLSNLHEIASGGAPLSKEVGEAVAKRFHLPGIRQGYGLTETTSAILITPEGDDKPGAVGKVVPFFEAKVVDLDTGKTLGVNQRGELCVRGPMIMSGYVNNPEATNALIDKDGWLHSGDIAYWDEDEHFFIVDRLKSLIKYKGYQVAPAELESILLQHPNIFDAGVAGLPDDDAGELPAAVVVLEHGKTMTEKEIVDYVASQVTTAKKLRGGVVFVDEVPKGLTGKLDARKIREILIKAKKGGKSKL

Structure (SMILES) | composite z-score [1] | composite z-score [2] | composite z-score [3] | composite z-score [4] | composite z-score [5] | composite z-score [6] | z-score [7] | composite z-score [8] | composite z-score [9] | z-score [10]
COc1ccc([Si](C)(C)[C@H]2[C@H](CCn3cc([C@H](O)c4ccccc4)nn3)O[C@@]3(C(=O)N(C)c4c(Br)cc(C)cc43)[C@@H]2C)cc1 | 0.523 | -0.212 | -0.472 | -0.496 | 1.5 | 1.87 | 0.134 | 1.37 | 0.343 | -0.877 (inactive)
O=C1C2C=CC(C(O)c3ccc([N+](=O)[O-])cc3)N(Nc3ccccc3)C2C(=O)N1c1ccccc1 (stereo not given) | 0.175 | 0.976 | 1.38 | 1.02 | 0.544 | -0.239 | -0.467 | 0.27 | 0.611 | -0.284 (inactive)
COc1cccc(C[C@H]2C[C@@H](CO[Si](C(C)C)(C(C)C)C(C)C)N3C(=O)[C@@]4(C(C)=O)O[C@@]23[C@@H]2C(=O)N(C)C(=O)[C@@H]24)c1 | -0.265 | 0.681 | 0.0669 | 0.529 | 0.897 | 1.25 | 0.189 | 1.4 | 0.326 | 0.768 (inactive)
C=CCC(OC(C)=O)[C@@H]1[C@@H](N(Cc2ccc(-c3cccc(C(F)(F)F)c3)o2)C(=O)Cc2ccc(F)cc2)c2cc(OCCCO)ccc2N1C(=O)c1ccc2ccccc2c1 (stereo not given in full) | -0.118 | -0.783 | -0.192 | -1.67 | 0.426 | -0.451 | 0.637 | 0.479 | -0.486 | 0.354 (inactive)
COCCOC(=O)N1C(=O)[C@@]2(c3ccccc31)[C@H](C(N)=O)[C@H]1C(=O)O[C@H](c3ccccc3)[C@H](c3ccccc3)N1[C@@H]2c1ccc(OCCO)cc1 | 0.918 | 1.24 | 0.451 | 0.927 | 1.11 | 0.807 | 0.101 | 0.619 | 0.982 | 0.346 (inactive)
CN(C)C(=O)[C@@]1(CCS(=O)(=O)c2ccccc2)N=C(c2ccc(OCCCO)cc2)O[C@H]1c1ccccc1N=[N+]=[N-] | 0.838 | 1.25 | 0.601 | 1 | 1.1 | 0.58 | 0.371 | 0.267 | 0.371 | -11 (active)
CCCC[C@@H](O)C1=C(COC)Cn2c(=O)n(-c3ccccc3)c(=O)n2[C@H]1CO | 0.0209 | -0.155 | -0.109 | 0.894 | -0.266 | 0.0646 | -0.239 | -0.0726 | 0.858 | -1.65 (inactive)
COCCOC(=O)N1C(=O)[C@@]2(c3cc(C#CC4(O)CCCCCC4)ccc31)[C@H](C(=O)NC[C@H](O)c1ccccc1)[C@H]1C(=O)O[C@H](c3ccccc3)[C@H](c3ccccc3)N1[C@@H]2c1ccc(O)cc1 | 1.39 | 1.18 | 0.392 | 0.721 | 0.37 | 0.774 | 0.139 | 0.439 | 0.721 | -0.474 (inactive)
C=CCNC(=O)[C@H]1[C@@H]2C(=O)O[C@@H](c3ccccc3)[C@@H](c3ccccc3)N2[C@@H](c2ccc(O)cc2)[C@]12C(=O)Nc1ccc(C#CC3=CCCCC3)cc12 | 1.3 | 1.02 | 0.0897 | 0.531 | 0.886 | 0.355 | 0.88 | 0.916 | 0.622 | 0.0736 (inactive)
C=CCNC(=O)[C@@H]1[C@H]2C(=O)O[C@H](c3ccccc3)[C@H](c3ccccc3)N2[C@H](c2ccccc2OCCO)[C@@]12C(=O)N(C(=O)OCCOC)c1ccc(C#CCCO)cc12 | 1.91 | 1.21 | 0.988 | 0.414 | 0.881 | 1.29 | -0.549 | 0.711 | 0.971 | -0.0405 (inactive)
COc1ccc(C#Cc2ccc3c(c2)[C@]2(C(=O)N3)[C@H](c3ccc(OCCO)cc3)N3[C@H](c4ccccc4)[C@H](c4ccccc4)OC(=O)[C@H]3[C@@H]2C(=O)O)cc1 | 0.406 | 1.22 | 0.583 | 0.771 | 1.15 | 0.485 | -2.54 | 1.63 | 0.416 | -4.63 (inactive)
COC(=O)[C@@H]1N=C(c2ccc(OCCCO)cc2)O[C@@H]1c1ccccc1CN=[N+]=[N-] | -0.125 | 0.943 | 0.841 | 0.38 | 0.233 | -0.633 | 0.22 | -0.119 | 0.939 | -0.0813 (inactive)
CC1CC/C=C\[C@H]2OC34C=CCN(c5ccc(Cl)cc5)C(=O)[C@H]3N(CCCO)C(=O)[C@]4(C)C2C(=O)O1 (stereo not given in full) | -0.567 | -0.796 | -0.444 | -1.67 | -0.6 | -1.2 | 0.58 | -0.157 | -1.34 | -0.0112 (inactive)
CC(c1ccccc1)C(O)C1C=CC2C(=O)N(c3ccccc3)C(=O)C2N1Nc1ccc(C#N)cc1 (stereo not given) | 2.19 | 1.22 | 0.648 | 0.993 | 1.12 | 0.329 | 1.03 | 1.12 | 0.772 | -0.424 (inactive)
C[C@H]1NC(=O)C([C@@H](C)OCc2ccccc2)NC(=O)[C@@]23C(=O)N[C@@H](Cc4ccccc4)C2[C@H](C)[C@@]2(C)O[C@H]2C3/C=C/C/C=C\CNC1=O (stereo not given in full) | 0.296 | -0.728 | -0.235 | -0.394 | 0.425 | 0.545 | 0.919 | 0.459 | -0.682 | -1.02 (inactive)
COc1ccc([Si](C)(C)[C@@H]2[C@@H](CC(=O)N(CCO)Cc3ccccc3)O[C@]3(C(=O)N(Cc4ccc(N5CCC5=O)cc4)c4ccccc43)[C@H]2C)cc1 | 1.28 | -0.324 | -0.162 | -0.263 | 0.818 | 0.988 | 0.445 | 0.565 | 0.431 | 0.295 (inactive)

Structure (SMILES) | composite z-score [1] | composite z-score [2] | composite z-score [3] | composite z-score [4] | composite z-score [5] | composite z-score [6] | z-score [7] | composite z-score [8] | composite z-score [9] | z-score [10]
CCCCC(=C=CC[C@@H](O)c1ccc(OCCO)cc1)C[C@@H](O)c1ccccn1 | -0.0662 | 0.731 | 0.178 | 0.141 | 1.22 | 0.611 | 0.176 | 1.47 | -0.146 | -1.12 (inactive)
COc1cc2c(cc1O)C(C1CC1)N(Cc1ccc([N+](=O)[O-])o1)CC2 (stereo not given) | 0.852 | 1.12 | 0.325 | 0.577 | 0.361 | -0.0629 | -0.184 | -0.546 | 1.06 | -0.924 (inactive)
CCCCN1CC=CC23O[C@@H]4C=CCOC(=O)[C@@H]4[C@H]2C(=O)N(CCO)[C@@H]3C1=O (stereo not given in full) | -0.211 | -0.629 | -0.681 | -0.717 | -1.06 | -1.39 | 0.0309 | -1.45 | -1.29 | 0.0308 (inactive)
COC(=O)C1=CC(CCCO)=CC(C2CC2)N(Cc2cccc(OC(F)(F)F)c2)C=C1C(=O)OC (stereo not given) | 1 | 0.846 | 1.03 | 0.884 | 0.0058 | -0.653 | 1.1 | 0.126 | 0.824 | 0.189 (inactive)
Cc1ccc(S[C@]2(C(=O)NCCCN(C)C)CC(=O)N(Cc3ccccc3Cl)[C@@H]2c2ccc(CO)cc2I)cc1 | -0.704 | -0.522 | 0.404 | -1.05 | -0.667 | -1.09 | 0.935 | -0.767 | 1.17 | -0.543 (inactive)
C=CCC(OC(C)=O)[C@@H]1[C@@H](N(Cc2ccc(-c3ccccc3)cc2)C(=O)c2ccc(-c3ccccc3)cc2)c2cc(OCCCO)ccc2N1C(=O)c1ccc2ccccc2n1 (stereo not given in full) | -0.513 | 0.907 | 0.879 | -0.239 | 0.548 | 0.051 | 1.61 | -0.101 | 0.152 | -1.46 (inactive)
CC#CCO[Si](C#CCCCCCC)(C(C)C)C(C)C | -0.19 | -0.419 | -0.103 | -1.49 | -2.99 | -2.42 | -0.996 | -1.93 | 0.064 | 0.944 (inactive)
C=C(C(=O)CC[C@@H](OC(C)=O)c1cccc(OCCO)c1)C(C)C | 0.83 | 0.54 | 0.217 | -0.281 | 0.549 | -0.531 | -0.106 | 0.889 | 0.449 | -1.08 (inactive)
CC(=O)NCCCC[C@@H]1NC(=O)[C@H]2C[C@@H](C(=O)NCCCCCC[N+](C)(C)C)[C@@H](c3ccc(O)cc3)N2C1=O | 1.54 | 1.08 | 0.26 | -0.0238 | 1.26 | 0.862 | -0.431 | 1.41 | 0.16 | 0.512 (inactive)
C=C(COC)/C(=C/C[C@H](OC(=O)c1ccncc1)c1ccc(OCCO)cc1)c1cc(C(=O)OC)ccc1OC | 1.14 | 1.18 | 0.918 | 0.763 | 1.38 | 0.329 | -0.408 | 1.58 | 0.622 | -0.265 (inactive)
COc1cc(OC)c(C(O)C2C=CC3C(=O)N(c4ccccc4)C(=O)C3N2Nc2ccccc2F)cc1Br (stereo not given) | 1.31 | 1.25 | 0.823 | 1.01 | 1.34 | 0.0348 | -0.78 | 0.666 | 0.898 | -0.443 (inactive)
CCc1cccc(NC(=O)O[C@H]2[C@H](OC(=O)Nc3ccc4c(c3)OCO4)[C@H](OC(=O)Nc3ccc4c(c3)OCO4)[C@@H](OC)O[C@@H]2CO)c1 | 2.14 | 1.24 | -0.164 | 0.97 | 0.987 | 0.0183 | -0.308 | 0.478 | 0.815 | -10.5 (active)
CN(C)CCCCNC(=O)[C@H]1C[C@H]2C(=O)NCC(=O)N2[C@H]1c1cccc(OCCO)c1 | 0.465 | -0.74 | -0.539 | -1.59 | 0.991 | 0.817 | 0.411 | 0.748 | 0.169 | 1.59 (inactive)
CN(C)CCCC[C@@H]1NC(=O)[C@@H]2C[C@H](C(=O)NCc3ccc(F)cc3)[C@H](c3ccc(O)cc3)N2C1=O | 0.0971 | 0.0709 | -0.103 | 0.348 | 1.45 | 1.91 | 0.0539 | 0.748 | -0.0665 | 0.144 (inactive)
C=CC[C@]1(C(=O)N(C)C)COC(c2ccc(OCCCO)cc2)=N1 | 3.41 | 1.09 | 0.268 | -0.744 | 0.517 | 0.982 | -0.392 | -0.26 | 0.615 | -2.7 (inactive)
CO[C@H]1O[C@H](CO)[C@@H](OC(=O)Nc2ccccc2)[C@@H]2OC(=O)[C@H](Cc3ccccc3)C/C=C/C[C@@H](Cc3ccccc3)C(=O)O[C@@H]12 | 2.3 | 1.13 | 0.473 | 0.718 | 1.29 | 1.74 | 2.27 | 1.33 | 0.588 | -0.617 (inactive)
